# High-throughput results deposited in PubChem by Broad Institute.
# rRNA inh HTS: inhibitors of bacterial rRNA selective over humanized ribosomes | AID 720706 | 350,000 compounds, 1.6% hits | E. coli WT GFP vs humanized-ribosome RFP mutants, fluorescence, 24 h; active compounds read low; DMSO median 0, no signal -100 | GFP signal change (wild-type ribosome), % (no concentration beside the values);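 active means significant combined selectivity score with lowered wild-type GFP, culture density cut under 30%, mutant RFP and density less affected; inactive means any of these conditions unmet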
# ERAP1 inh: blocks human ERAP1 aminopeptidase activity; recombinant ERAP1, Leu-AMC fluorescence, 60 min; 340,000 compounds, 0.15% hits; inhibition, % at 10.7 µM;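 active means mean replicate inhibition of at least 30%, or all replicates individually reaching that 30% level; inactive means mean below 30% and not every replicate reaching it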;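 further: 0% = neutral control wells and 100% = L-leucinethiol positive control wells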
# GSIS activator: primary screen for activators of insulin secretion dependent on glucose, INS-1E cells, GLuc reporter luminescence. 370,000 compounds, 0.61% hits. INS-1E GLuc reporter insulin secretion, 2-3 h. AID 743287. activation, % at 16.6 µM;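 active means lowest replicate activation of at least 40%, so every replicate reaches that level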;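 further: 0% = median of neutral control wells and 100% = median of IBMX positive control wells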
# DENV2 CPE: DENV2-induced cell death inhibition; 350,000 compounds, 1.7% hits; CPE inhibition, % at 9.99 µM; DENV2-infected cells, cytopathic effect rescue, plate reader; in the data active means CPE inhibition above about 20%, passing the limit was not always enough; inconclusive means no clear call, values can overlap the other calls; tested in BHK-21 cells;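 further: 0% = median of neutral control wells and 100% = median of positive control wells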
# CaV13 ICDI inh: Primary screen for inhibitors of IQ motif and Ca2+-dependent inactivation inhibitor domain binding in CACNA1D, Förster resonance energy transfer in living cells, …; HEK cells, CFP/YFP FRET ICDI-IQ, plate reader, 10 min; percent FRET-ratio fall versus neutral wells; inhibition, % at 12.3 µM; 340,000 compounds, 0.098% hits;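 active means mean replicate inhibition of at least 30% and at least 1% of replicates passing that level; inconclusive means only one of the two criteria is met; inactive means neither criterion is met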;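 further: 0% = median of the neutral control wells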
# PGC1a acetyl inh: PGC1a acetylation modulation, inhibitor mode; AID 651687; U2OS PGC1a acetylation, AlphaScreen anti-acetyl-lysine; with virally co-expressed GCN5 acetyltransferase; 350,000 compounds, 0.17% hits; inhibition, % at 15.6 µM;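 active means every replicate shows inhibition of at least 40%; inconclusive means mean inhibition at least 40% but some replicate below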;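 further: 0% = neutral control wells and 100% = positive control wells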
# Starred values were filed as active, the others as inactive; ? = inconclusive; . = not tested or not shown; + = active, no number. In the library only some 3.2% were active in any assay of this set; here they are far more common.
SMILES,rRNA inh HTS,ERAP1 inh,GSIS activator,DENV2 CPE,CaV13 ICDI inh,PGC1a acetyl inh
C[C@@H]1CN([C@@H](C)CO)C(=O)Cc2cc(NC(=O)C3CC3)ccc2O[C@@H]1CN(C)Cc1ccc(-c2ccccc2)cc1,-1,-2,-10,31*,.,-6
N#CCCn1cc(/C=C(\C#N)c2nc3ccccc3s2)c(-c2ccc(F)cc2)n1,.,.,50*,.,-6,-7
CCc1nc(N)nc(N)c1-c1ccc(Cl)c(N=[N+]=[N-])c1,-9,2,50*,-9,-7,0
O=C(N/N=C/c1cccc([N+](=O)[O-])c1)c1ccc2c(c1)OCCO2,.,.,.,.,-4,-1
O=C1C[C@@H](c2ccccc2)C(=O)N[C@H](c2ccccc2)C/C=C\C[C@@H](c2ccccc2)N1,-3,.,9,.,.,.
CN(C[C@H](Cc1ccccc1)N(C[C@@H](CC1CCCCC1)N(CCc1ccccc1)N=O)N=O)N=O,4,1,-19,57*,-11,.
O=C(CCCc1ccccc1)Nc1ccnn1C1CCN(Cc2ccccc2)CC1,6,1,4,-1,-5,2
C=C1SC(Nc2c(C)cc(C)cc2C)=NC12CCCCC2,-50*,-1,21,?,-5,1
O=C(N/N=C/c1cccc(O)c1)c1ccc(COc2cccc3cccnc23)cc1,3,2,0,2,-1,-1
O=c1[nH]c2ccccc2cc1CN(Cc1cccnc1)S(=O)(=O)c1ccc(Cl)cc1,-45*,3,5,13,-7,.
COc1ccc(-n2c(SCC#N)nnc2-c2cccnc2)cc1,.,.,.,.,-4,?
CCN(CC)Cc1c(O)c(Cl)cc2c(C)cc(=O)oc12,19,66*,3,1,35*,-18
O=S(=O)(Nc1cccc(-c2ccc3nncn3n2)c1)c1cccc(F)c1,5,0,3,7,-5,.
CC(OC(=O)c1cccc(Cl)c1)C(=O)NC1CCCCC1C (stereo unspecified),12,-3,30,6,-10,-5
C[C@H]1CN([C@@H](C)CO)C(=O)c2cccc(NS(=O)(=O)c3ccc(F)cc3)c2O[C@H]1CN(C)Cc1ccc(Oc2ccccc2)cc1,2,.,-27,.,.,8
C[C@@H]1CCCCO[C@@H](CN(C)CC2CC2)[C@H](C)CN([C@@H](C)CO)C(=O)c2cc(NC(=O)Nc3cccc4ccccc34)ccc2O1,0,.,-14,-7,.,9
C[C@@H]1CN([C@H](C)CO)C(=O)Cc2cc(NS(=O)(=O)c3cccs3)ccc2O[C@H]1CN(C)S(=O)(=O)c1ccc(F)cc1,-1,-1,15,24*,.,3
Cc1[nH]c(=O)c(C#N)c(C)c1CCC(=O)NCc1cccc(C(F)(F)F)c1,6,-3,22,28*,-3,.
Nc1ccc(-n2cnc3cc([N+](=O)[O-])ccc32)cc1,.,.,.,.,-4,-1
C/[N+]([O-])=C/c1c(OCc2ccccc2)ccc2ccccc12,-36*,0,-2,18,-4,-1
O=C(O)C[C@@H]1CC[C@@H](NC(=O)c2ccccc2F)[C@@H](CO)O1,2,-5,2,-1,.,-3
O=C(O)CSc1ncnc2sc3c(c12)CCC3,.,.,.,.,-9,9
C[C@H]1CN([C@@H](C)CO)C(=O)c2cc(NC(=O)Cc3ccccc3)ccc2O[C@H]1CN(C)C(=O)NC1CCCCC1,2,0,-4,-7,.,7
COc1ccc(COC[B-](F)(F)F)cc1,6,1,44*,5,-3,-7
C[C@@H]1CCCCO[C@H](CN(C)C(=O)Nc2cccc3ccccc23)[C@@H](C)CN([C@H](C)CO)C(=O)c2cc(NC(=O)Nc3cccc4ccccc34)ccc2O1,3,-2,11,5,.,-9
SMILES,rRNA inh HTS,ERAP1 inh,GSIS activator,DENV2 CPE,CaV13 ICDI inh,PGC1a acetyl inh
CCCNC(=O)NC[C@@H]1[C@H](c2ccc(C3=CCCC3)cc2)[C@H](CO)N1C(C)=O,2,.,6,-11,.,-9
O=C(C[C@@H]1CC[C@@H]2[C@H](COC[C@@H](O)CN2Cc2nccs2)O1)NCc1ccc(F)cc1,-1,0,2,-6,.,1
N#C/C(=C\c1ccc(N2CCOCC2)o1)C(=O)NCCc1ccccc1,-9,-1,-8,?,+,3
O=C(c1cnc(N2CCN(c3ncccn3)CC2)c2ccccc12)N1CCN(c2ncccn2)CC1,.,.,.,.,-5,-2
COc1ccc(N2CC(NS(=O)(=O)c3cccs3)CC2=O)cc1OC (stereo unspecified),8,-1,41*,-6,-6,.
CC(C)n1c(N)c(C#N)c2ccc([N+](=O)[O-])cc2c1=O,7,.,103*,-5,-36,8
C[C@@H]1CN([C@@H](C)CO)C(=O)c2cc(NC(=O)Nc3ccc(C(F)(F)F)cc3)ccc2O[C@H]1CN(C)C(=O)Nc1cccc2ccccc12,2,.,-19,-3,.,-9
O=C(NNc1c2ccccc2nc2ccccc12)c1ccc(O)cc1,-23,-2,36,-1,44*,.
C[n+]1ccccc1C1CCCC/C1=N\NC(N)=S (stereo unspecified),17,43*,.,-4,-6,.
NC(=O)C1CCN(C2=C(NS(=O)(=O)c3ccccc3)C(=O)c3ccccc3C2=O)CC1,1,1,-12,-3,-5,3
O=C(N/N=C/c1ccccc1O)C(=O)N1CCCCCC1,-25*,0,2,2,-8,.
Cn1c(SCC(=O)Nc2ccccc2-c2ccccc2)nnc1-c1ccco1,-24*,4,4,4,-8,.
COc1cc(C2Nc3cccc4cccc(c34)N2)ccc1OC(C)=O,.,.,.,.,.,56*
CCC(=O)N(C)C[C@H]1Oc2cc(C#CC3CC3)ccc2S(=O)(=O)N([C@@H](C)CO)C[C@H]1C,3,4,-6,4,.,-8
CCO[C@H]1OC(C(=O)N2CCN(Cc3ccc4c(c3)OCO4)CC2)=C[C@@H](c2ccc3c(c2)OCO3)[C@@H]1CCCO,-22*,0,-11,0,-8,-4
CC(C)CC#Cc1ccc2c(c1)O[C@@H](CN(C)C(=O)c1cnccn1)[C@H](C)CN([C@H](C)CO)S2(=O)=O,-3,.,-13,.,.,11
